Shown are actives, neighbours in structure and some others; about 1.4% of the full set was active somewhere.
CRFR2-BP ag – agonists of human CRF-binding protein/CRF-R2 receptor complex. HEK293 CRF-R2/CRF-BP, calcium dye fluorescence (FLIPR); percent of saturating CRF peptide response. activation, % at 13.2 µM. hit rate 0.46% among 350,000. AID 588473;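 active = activation of at least 50%, plus an integration ratio under a set limit after plate pattern correction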;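 also: plate controls were neutral control wells without compound for no effect and CRF at EC100 for full effect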
IDE inh – inhibits human insulin-degrading enzyme in HEK cells; FAbetaB cleavage, fluorescence polarization; inhibition, % at 5.59 µM; hit rate 0.41% among 320,000; AID 434962;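 active = percent inhibition above the average of all tested compounds plus 3 SD, set per screening campaign, cut at about 16% in these data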;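 also: IDE supplied by intact live HEK cells; FP after avidin binding of uncleaved biotin substrate so inhibition keeps polarization high; 0% = DMSO wells and 100% = 60 µM reference IDE inhibitor Ii1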
HNF4A DNA FP – change in binding of human HNF4 alpha to DNA; P41235; activity change, % at 10 µM; HNF4a-FITC DNA binding, fluorescence polarization, 1 h; hit rate 0.3% among 360,000; AID 1224865; in the data active = activity change above about 30%, passing the limit was not always enough
Target sequence (P41235 whole entry, looked up): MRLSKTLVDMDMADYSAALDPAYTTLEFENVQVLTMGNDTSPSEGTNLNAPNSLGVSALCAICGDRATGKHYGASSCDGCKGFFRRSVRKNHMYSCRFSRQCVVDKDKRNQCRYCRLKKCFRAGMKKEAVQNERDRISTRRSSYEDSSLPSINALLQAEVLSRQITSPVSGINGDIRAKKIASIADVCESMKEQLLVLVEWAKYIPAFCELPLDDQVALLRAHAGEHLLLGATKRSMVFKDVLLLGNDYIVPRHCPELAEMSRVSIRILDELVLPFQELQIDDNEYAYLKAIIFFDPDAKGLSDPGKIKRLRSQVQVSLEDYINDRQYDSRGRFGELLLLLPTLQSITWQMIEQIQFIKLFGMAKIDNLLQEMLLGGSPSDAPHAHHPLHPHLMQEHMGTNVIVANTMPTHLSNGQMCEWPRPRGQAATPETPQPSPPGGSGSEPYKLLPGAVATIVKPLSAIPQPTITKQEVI
TPT1 inh – C. albicans TPT1 enzyme inhibition | hit rate 0.81% among 300,000 | AID 1962 | inhibition, % at 5 µM | recombinant caTPT1, FP RNA substrate dephosphorylation;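 active = inhibition above the mean of all tested compounds plus 3 SD, set per screening campaign, cut at about 24% in these data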;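 also: plate controls were DMSO alone for no effect and ferristatin control at 100 nM for full effect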
IDE act – activators of human insulin-degrading enzyme in cells; HEK cells, FAbeta-B cleavage, fluorescence polarization; 0% vehicle, 100% cell-free pure enzyme wells; activation, % at 5.96 µM; hit rate 0.073% among 340,000; AID 493087;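 active = activation above the mean of all tested compounds plus 3 SD, set per screening campaign, cut at about 17% in these data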
TPT1 inh confirm – confirmation of Candida albicans TPT1 inhibitors | shares compounds with TPT1 inh | recombinant caTPT1, fluorescence polarization, RNase T1 coupled | inhibition, % at 5 µM | hit rate 74% among 2,400;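 active = inhibition above the primary screen limit, the mean inhibition of all tested compounds plus 3 SD, cut at about 25% in these data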
RNase T1 counter – RNase T1 inhibition in TPT1 counter-screen | shares compounds with TPT1 inh | RNase T1 cleavage, fluorescence polarization, 1536-well | inhibition, % at 5 µM | hit rate 83% among 2,400;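 active = inhibition above the solvent-only control well mean plus 3 SD, limit set per screening run, cut at about 23% in these data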;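 also: plate controls were DMSO wells with enzyme for no effect and wells without RNase T1 for full effect; inhibitors block cleavage so intact labeled substrate keeps polarization high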
Target sequence (P00651 whole entry, looked up): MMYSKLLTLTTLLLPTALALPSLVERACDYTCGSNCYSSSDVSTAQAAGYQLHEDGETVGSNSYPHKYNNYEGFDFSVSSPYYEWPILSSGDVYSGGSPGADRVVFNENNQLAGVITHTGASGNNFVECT
Active calls of the source: *; . = no result given.

SMILES | CRFR2-BP ag | IDE inh | HNF4A DNA FP | TPT1 inh | IDE act | TPT1 inh confirm | RNase T1 counter
NS(=O)(=O)c1cc(C(=O)NC2CCSc3ccccc32)ccc1Cl (configuration not stated) | -3 | 1 | -77 | 54* | 0 | 67* | 3
O=C(NC1CCCC1)c1cccc2c1C(=O)c1ccc(/C=C/c3ccccc3)cc1S2(=O)=O | 6 | 7 | 10 | . | 3 | . | .
O=C(CSc1nc(-c2ccccc2)nc2c1CCCC2)N1CCOCC1 | 0 | 2 | -4 | 56* | 4 | 28* | 30*
Cc1nc(SCC(=O)N2CCCCCC2)c2c(=O)n(C)c(=O)n(CC(C)C)c2n1 | -2 | . | -1 | . | -10 | . | .
COc1ccccc1C=C1CCc2ccccc2C1=O | . | . | -2 | . | . | . | .
CC(=O)C1=NN(c2ccccc2)C(c2ccc3c(c2)OCO3)N1c1ccccc1 (configuration not stated) | 3 | 1 | 11 | 27* | 1 | 46* | 59*
COc1ccc2nc(C)cc(Nc3ccc(C)cc3)c2c1 | 1 | . | 2 | . | 2 | . | .
Cc1cc(C)c2nc(/N=C(\N)NC(=O)Nc3ccccc3)nc(C)c2c1 | -1 | -5 | 6 | -3 | 4 | . | .
CCN(CC)c1ccc(C=C2C(=O)OC3(CCCC3)OC2=O)cc1 | 11 | -4 | 0 | 29* | 2 | 140* | 142*
NC(=O)C1C2CCC(C2)C1C(N)=O (configuration not stated) | 7 | . | 0 | . | 1 | . | .
O=[N+]([O-])c1ccc(N2CCCCC2)s1 | 2 | 2 | 25 | 35* | 2 | 34* | 46*
NNC(=O)c1oc2nc(-c3ccc(Cl)cc3)cc(-c3ccccc3)c2c1N | -1 | . | 8 | . | 2 | . | .
CCCc1cc(=O)[nH]c(SCC(=O)c2cc(C)n(-c3c(C)n(C)n(-c4ccccc4)c3=O)c2C)n1 | -1 | 1 | 2 | -3 | 4 | . | .
CN(C)c1ccc(N/C=C/C(=O)c2ccc(F)cc2)cc1 | 0 | -2 | 44* | 36* | 6 | 49* | 59*
COc1ccc(C2=NN(c3nc(-c4ccc(CNC(C)=O)cc4)cs3)C(c3ccco3)C2)cc1 (configuration not stated) | 3 | -1 | 15 | 31* | -1 | 11 | 16
CCNC(=O)C1(C)CCCN1Cc1cccc(C(F)(F)F)c1 (configuration not stated) | . | . | 1 | . | . | . | .
CCOC1=C/C(=C/c2c(N)n3oc(C)cc3nc2=O)C=CC1=O | . | -3 | . | 12 | . | . | .
Cc1ccc(C(=O)N/C(=C/c2ccc(-c3ccc([N+](=O)[O-])cc3)o2)C(=O)NCCCN(C)C)cc1 | 52* | -1 | 6 | 26* | 1 | 24* | 33*
CCOC(=O)c1sc2nc3c(SCC(=O)O)cc(C(=O)c4cc(F)ccc4O)cn3c(=O)c2c1C | 3 | 4 | -5 | 10 | 6 | . | .
CC1(C)Cc2c(c(N3CCOCC3)nc3sc(-c4ccc(C(=O)O)o4)c(N)c23)CO1 | 3 | 0 | 85* | 33* | 4 | 35* | 47*
CCCCc1ccc(-c2csc(/C(C#N)=C/c3ccco3)n2)cc1 | 1 | -1 | 5 | 5 | 2 | . | .
Cc1ccc(C(=O)CSc2nc(-c3ccccc3)ccc2C#N)cc1 | 40 | 3 | 5 | 24 | -2 | . | .
N#CC1=C(N)OC2=C(CC/C2=C\c2ccccc2)C1c1ccccc1 (configuration not stated) | 300* | 13 | 20 | 83* | -30 | 85* | 88*
Cc1ccc(F)c(S(=O)(=O)NC(=O)C2(C)CCN2C(=O)CCC2CCCC2)c1 (configuration not stated) | . | . | -2 | . | . | . | .
COc1ccc(CCn2c(=N)c(C(=O)NC3CCCC3)cc3c(=O)n4ccccc4nc32)cc1OC | 3 | 1 | 24 | 28* | 4 | 45* | 57*
SMILES | CRFR2-BP ag | IDE inh | HNF4A DNA FP | TPT1 inh | IDE act | TPT1 inh confirm | RNase T1 counter
CCOC(=O)C(Cc1ccccc1)NC(=O)Cn1nnc(-c2ccccc2)n1 (configuration not stated) | 0 | 8 | 39* | 1 | 0 | . | .
C#CCOCCOCCOCCNc1nc(N2CCN(C(=O)C(Cc3cc4ccccc4[nH]3)n3cc(C(N)C(C)CC)nn3)CC2)nc(N2CCN(C(=O)C(Cc3cc4ccccc4[nH]3)n3cc(C(N)C(C)CC)nn3)CC2)n1 (configuration not stated) | -2 | 5 | 1 | 3 | 1 | . | .
Nc1[nH]c(C(=O)c2ccccc2)c(-c2ccc(Cl)cc2Cl)c1C(=O)NCCc1c[nH]c2ccccc12 | . | . | 3 | . | . | . | .
c1ccc(-c2ccccc2OCCCCN2CCCCC2)cc1 | -1 | 0 | 3 | 51* | 4 | 4 | 9
Oc1c(C=Nc2ccc(Cl)cn2)sc2ccccc12 | 10 | 9 | 0 | 31* | -5 | 39* | 49*
CCN(CC)c1ccc2cc(C(N)=O)c(=N)oc2c1 | 258* | 15 | -22 | 73* | . | 71* | 75*
CCOC(=O)C1(CCOC)CCCCC1=O (configuration not stated) | 0 | . | 1 | . | . | . | .
Cc1ccc(-c2ccc(/C=N/n3cnnc3)o2)cc1Cl | -2 | 4 | 5 | 62* | 4 | 2 | 5
N#C/C(=C\c1ccccc1[N+](=O)[O-])C(=O)NCc1ccccc1 | 23 | 9 | 2 | 10 | -6 | . | .
CCCN1C(=O)/C(=C/c2c(NCCCOC(C)C)nc3c(C)cccn3c2=O)SC1=S | 191* | -2 | 85 | 121* | 0 | 116* | 129*
CCC(C)(C)NC(=O)C(c1ccccc1Cl)N(Cc1cccnc1)C(=O)CCC(=O)Nc1cc(C)on1 (configuration not stated) | 1 | 0 | -1 | -5 | -1 | . | .
N#Cc1ccsc1NC(=O)c1cccc(-n2cnnn2)c1 | 4 | -1 | 42* | 48* | -4 | 51* | 64*
O=C(Nc1ccccc1Cl)C1CC(=O)N(Cc2ccco2)C1 (configuration not stated) | 0 | -4 | -3 | . | 4 | . | .
CC(C(=O)NCC1CCCCC1)N1CCN(S(=O)(=O)c2cccs2)CC1 (configuration not stated) | -2 | . | -2 | . | -1 | . | .
CC(=O)Nc1sc(/C(C#N)=C\c2cccc(Cl)c2)nc1-c1ccc(C)cc1 | 319* | 8 | 32 | 36* | -8 | 36* | 48*
CCN1/C(=C\C=C2\C(=O)N(C)C(=S)N2C)Sc2ccccc21 | 4 | 0 | 32 | 47* | 2 | 60* | 73*
Cc1ccc2nc(N/N=C\c3ccc([N+](=O)[O-])o3)nc(-c3ccccc3)c2c1 | 2 | 1 | 18 | 52* | -3 | 49* | 44*
C=CCn1ccc(=NC=C(C#N)C#N)c2ccccc21 | 15 | 2 | 13 | 31* | 0 | 45* | 57*
CC(C)(C)c1ccc(C(=O)NNC(=O)CCC(=O)Nc2ccccc2)cc1 | 3 | 6 | 4 | -9 | 5 | . | .
COC(=O)c1c(-c2cccnc2)csc1NC(=O)c1cc(C)on1 | 7 | 4 | 24 | 44* | -8 | 50* | 66*

Screening data from PubChem BioAssay.
